Integrin act MD = integrin-mediated muscular dystrophy alleviation activation | alpha7betagal myoblasts, beta-gal FDG fluorescence, 48 h | Potency, µM (doses to about 38.3 µM), without a hit: at the top dose activation, usual class: activators | 350,000 tested, 0.064% active;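 also: 100% = response of the positive control SU9516; nearly all actives have a fitted effect of over 60% in size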
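Alpha7betagal+/- myoblasts (passage 13) were plated 16-24 hr, then exposed to compounds (1:260 dilution of DMSO stock) for 48 hours at 37C. After MPER lysis, β-galactosidase reporter activity was read as FDG fluorescence (ex 480/em 540) after 30 minutes.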
Gal4-VP16 FLuc = Gal4-VP16 reporter inhibition counter-screen. Drosophila S2 Gal4-VP16 UAS-luciferase, luminescence, 20 h. Potency, µM (doses to about 53.6 µM), inactives show top-dose activity, negative = inhibition, usual class: inhibitors. 310,000 tested, 3.5% active. AID 2546;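 also: Gal4-VP16 expression switched on by copper sulfate through the metallothionein promoter; % is scaled to controls: 0 for no effect and ±100 for the full control effect; nearly all actives have a fitted effect of over 50% in size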
Chronic BCR inh = blocks chronic active B-cell receptor signaling; 340,000 tested, 0.05% active; ABC-DLBCL IkBa-CBG/CBR reporter, luminescence ratio, 4 h; Potency, µM (doses to about 46.1 µM), without a hit: top-dose activity change, negative = inhibition, most hits filed as inhibitors; active = well fitted inhibition curve with a large enough effect in the signal ratio, with a control signal flat, not every such curve was filed as active; inconclusive = small, poorly fitted or top-dose-only effect, or effect the other way, or a change in a side signal; the % refers to the signal ratio;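 also: plate controls were basal doxycycline-induced cells for no effect and cells given 10 µM MG132 for full effect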
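Cell line TMD8 (human ABC DLBCL), stably expressing tet-inducible CBG68-IkBa fusion and CBR; IMDM/0.5% FBS; cpd up to 46 uM; dox induction, 4 h, 37C/5% CO2; dual luminescence; green/red ratio; MG132 control.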
uPA generation = blocks generation of uPA at the cell surface. cell surface uPA generation assay, qHTS. 330,000 tested, 0.31% active. Potency, µM (series often up to 38.3 µM), without a hit: at the top dose activity change, negative = inhibition, hits mostly inhibitors. AID 540303; active = well fitted inhibition curve with a large enough effect; inconclusive = small, poorly fitted or top-dose-only effect; inactive = no such curve, though single readings can be large or run the other way; tested in mouse RAW 264.7 cells; also: % is scaled to controls: 0 for no effect and ±100 for the full control effect; nearly all actives have a fitted effect of over 55% in size
Mito fusion act = mitochondrial division inhibition or fusion activation; 320,000 tested, 0.23% active; AID 485298; S. cerevisiae fusion-defective mutant growth rescue, CellTiterGlo 48 h; Potency, µM (titrated, usually from 46.1 µM), without a hit: at the top dose growth rescue (activation), usual class: activators; also: % of control where 0% means no effect; nearly all actives have a fitted effect of over 45% in size
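Luminescent cell viability in 1536-well qHTS format served as the measure of rescued growth in ts fusion-mutant S. cerevisiae cultured on non-fermentable YPEG for 48 hours at 37C.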
RORgamma inh = inhibitors of mouse ROR gamma transcriptional activity; 310,000 tested, 5.4% active; Potency, µM (series often up to 53.6 µM), for the others: at the highest dose activity change, negative = inhibition, most hits filed as inhibitors; P51450; Drosophila S2 Gal4-RORgamma UAS-luciferase reporter, 20 h; AID 2551; also: % is scaled to controls: 0 for no effect and ±100 for the full control effect; nearly all actives have a fitted effect of over 60% in size
Target sequence (P51450 whole entry, looked up, the tested form may be a part): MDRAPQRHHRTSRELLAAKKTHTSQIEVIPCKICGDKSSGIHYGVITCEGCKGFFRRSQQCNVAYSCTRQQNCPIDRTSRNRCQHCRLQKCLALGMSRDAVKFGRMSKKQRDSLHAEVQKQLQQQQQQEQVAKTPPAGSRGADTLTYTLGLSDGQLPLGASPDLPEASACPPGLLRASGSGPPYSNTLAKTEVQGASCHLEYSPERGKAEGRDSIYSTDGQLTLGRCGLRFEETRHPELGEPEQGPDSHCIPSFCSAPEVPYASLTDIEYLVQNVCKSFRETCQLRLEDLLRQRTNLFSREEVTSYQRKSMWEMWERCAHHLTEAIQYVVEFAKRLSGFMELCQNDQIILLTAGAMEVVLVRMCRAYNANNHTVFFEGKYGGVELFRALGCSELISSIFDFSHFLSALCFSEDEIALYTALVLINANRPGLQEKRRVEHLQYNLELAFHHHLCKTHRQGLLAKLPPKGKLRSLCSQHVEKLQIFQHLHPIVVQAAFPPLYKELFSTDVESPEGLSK
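Stably transfected Drosophila Schneider cells are the test system, with ROR gamma fused to Gal4 and luciferase under UAS control; luminescence is read after 20 hr of 700 uM copper sulfate induction at ambient temperature.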
* = called active by the depositor; ? = inconclusive; / = no result given; [ ] = another dose, or the depositor's remark. Sampled rows, rich in hits. Any-hit rate of the full collection: about 5.5%. Unless noted, calls follow the shape of the dose curve; as a rule, active = well fitted curve in the direction sought with a large enough effect; inconclusive = small, poorly fitted or top-dose-only effect, or another doubt; inactive = no such curve, though single readings can be large; an effect the other way counts as inactive or inconclusive. Potency is read from the fitted curve at half-maximal effect.

SMILES | Integrin act MD | Gal4-VP16 FLuc | Chronic BCR inh | uPA generation | Mito fusion act | RORgamma inh
CCOC(=O)C1=C(COC(=O)[C@H](C)NS(=O)(=O)c2ccc(NC(C)=O)cc2)NC(=O)NC1C (stereo partly specified) | 12.4% | / | 1.5% | 5.1% | -1.0% | /
CC(=O)Nc1ccc(S(=O)(=O)N2C(=O)c3cccc4cccc2c34)cc1 | / | -0.4% | 1.1% | / | 19.1% | 10.8%
O=C(Nc1ccon1)c1ccc(Cl)c(S(=O)(=O)N2CCCCC2)c1 | 0.0% | 2.24µM* | -0.6% | -4.9% | 3.7% | 1.41µM*
Cc1ccc(-n2ncc3c(NC4CCCCC4)ncnc32)cc1C | / | / | -1.3% | / | / | /
O=C(O)[C@@H]1[C@@H]2C[C@H]3c4[nH]c5ccccc5c4CCN3C[C@@H]2CC[C@@H]1O | / | 7.6%[17 µM] | / | / | / | -31.6%[16.9 µM]
COc1ccc(NC(=S)NC2CCCC2)c(OC)c1 | -7.1% | ? | ? | 6.1% | -9.1% | 6.31µM*
S=c1[nH]nc(C2CCCCC2)n1/N=C/c1cccc(Br)c1 | -13.6% | -12.7% | 0.0% | 2.8% | -19.2% | 2µM*
COc1ccc2c(c1)c(/C=N/Nc1nc3ccccc3[nH]1)c(C)n2C | -58.4% | 15.8µM* | 15.8µM* | -1.1% | -13.5% | 3.55µM*
N#Cc1c(N)n(CCCN2CCOCC2)c2nc3ccccc3nc12 | 0.3% | -11.5% | 6.3% | 0.7% | -1.1% | -13.3%
CC(C)(C)c1ccc(-c2noc(CCC(=O)NCC3CCCO3)n2)cc1 (stereo unspecified) | -6.9% | 10µM* | ? | / | 1.7% | 1µM*
CCn1c(-c2cccn(Cc3ccc(Cl)cc3Cl)c2=O)n[nH]c1=S | 11.2% | -16.8% | 0.7% | -4.4% | -0.8% | 10µM*
N#Cc1ccc(C(=O)Nc2nnc(-c3cccs3)o2)cc1 | -23.0% | 1µM* | ? | ? | 4.6% | 0.708µM*
CCn1ccnc1CN1CCc2c([nH]c3ccccc23)C1C(C)(C)C (stereo unspecified) | 27.1% | ? | ? | 8.4% | -0.5% | 4.47µM*
NS(=O)(=O)c1cc2c(cc1Cl)NC(Cc1ccccc1)NS2(=O)=O (stereo unspecified) | 1.2% | 3.7% | 6.4% | 9.9% | 1.2% | 30.0%
Cc1cc(Cl)ccc1N=c1ssnc1Cl | -45.7% | ? | ? | -2.7% | 1.1% | 11.2µM*
COC(=O)c1cc(OC)c(OC)cc1NC(=S)Nc1cccc(Cl)c1 | 11.1% | 6.31µM* | 3.2% | 1.5% | 2.7% | 3.98µM*
O=S(=O)(c1ccccc1)N1CCC2(CCN(Cc3ccncc3)CC2)CC1 | / | 0.9% | / | / | / | 0.5%
CCOC(=O)c1sc(NC(=O)c2ccc(C)s2)cc1C | 6.4% | ? | ? | -9.9% | -0.1% | 1.26µM*
CCOC(=O)c1ccc(CN2C(=O)c3ccccc3S2(=O)=O)cc1 | 13.8% | -11.6% | ? | 0.8% | 1.4% | 21.7%
Cc1[nH]n(-c2ncc(-c3ccccc3)s2)c(=O)c1C(c1ccc(Br)cc1)C(C#N)C#N (stereo unspecified) | 15.1% | 12.6µM* | 6.2% | -3.6% | -10.5% | 11.2µM*
Cc1ccsc1/C=N\NC(=O)Cn1nnc2ccccc21 | -10.7% | ? | -7.1% | -10.7% | -8.2% | 14.1µM*
Cc1cccc(CNc2cc(-c3ccccc3CN(C)C)ncn2)c1 | / | -6.8% | / | / | / | -25.0%
CCOC(=O)[C@@H]1[C@H]2COc3ccc(Br)cc3[C@@H]2N2C(=O)N(c3ccccc3)C(=O)[C@@]12C | 19.9% | 6.1% | 16.0% | -12.7% | 0.8% | 10µM*
O=C(Nc1nnc(SCc2ccc(Cl)cc2)s1)c1cnccn1 | -9.8% | 14.1µM* | 0.2% | 1.3% | 22.1% | 12.6µM*
